PABP1 MLLE inh: inhibitors of PABP1 MLLE–PAM2 peptide binding, primary screen, biochemical, fluorescence polarization, FITC-PAM2, GST-MLLE | inhibition, % at 20 µM | actives 0.36% (n = 360,000); in the data active = inhibition above about 35%, passing the limit was not always enough;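 note: plate controls were DMSO wells with GST-MLLE for no effect and wells lacking GST-MLLE protein for full effect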
PHOSPHO1 inh: PubChem AID 1565. actives 1.1% (n = 290,000). recombinant PHOSPHO1, absorbance phosphatase assay. inhibition, % at 13.3 µM. Phosphoethanolamine/phosphocholine phosphatase (Homo sapiens), Q8TCT1; in the data active = inhibition above about 60%
HMGR II inh: inhibitors of E. faecalis class II HMGR, primary screen, biochemical, Enterococcus faecalis; HMG-CoA reductase (Enterococcus faecalis, mvaE); actives 0.41% (n = 190,000); AID 1066, 2008; inhibition, % at 10 µM; purified E. faecalis HMGR, NADPH absorbance 340 nm kinetic;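 active = inhibition above a set limit, the median over all tested compounds plus 3 SD, cut at about 9.5% in these data; inconclusive = no clear call, values can overlap the other calls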;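 note: enzyme runs in reverse so mevalonate oxidation gives rising NADPH absorbance; 0% = complete reaction with DMSO and 100% = background rate lacking mevalonate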
PABP FP inh: PABP poly(A) RNA binding inhibitors, primary screen, biochemical, fluorescence polarization, uHTS. calls only at 35 µM. Polyadenylate-binding protein 1 (Homo sapiens), P11940. actives 1% (n = 290,000). AID 2014, 2009;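 note: calls also rest on retests at 20 µM and on dose response follow-up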
eIF4H FP inh: human eIF4H binding inhibitors, primary screen, translation initiation inhibitor project, biochemical, uHTS, fluorescence polarization; eIF4H fluorescence polarization binding assay; Eukaryotic translation initiation factor 4H (Homo sapiens), Q15056; actives 0.94% (n = 290,000); inhibition, % at 35 µM; AID 2012, 2009;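 note: calls also rest on retests at 20 µM and on dose response follow-up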
Starred values were filed as active, the others as inactive; i = inactive; ? = inconclusive; . = not tested or not shown; + = active, no number. Only some compounds are listed: those with a hit (about 2.4% of all), similar ones and a draw of the others. Unless noted, the rule behind the calls is not given here.

SMILES | PABP1 MLLE inh | PHOSPHO1 inh | HMGR II inh | PABP FP inh | eIF4H FP inh
Cc1ccc(S(=O)(=O)N(C)CCCC(=O)NC(C)(C)CO)cc1 | -3.9 | 44.0 | -1.3 | i | -17.7
Cc1cccn2cc(-c3ccc(S(=O)(=O)N4CCOCC4)cc3)nc12 | -6.8 | 27.3 | 2.2 | i | -7.1
CCc1cccc(CC)c1NC(=O)COC(=O)c1ccccc1-c1nc2ccccc2s1 | -5.7 | 177.7* | -5.7 | i | 7.6
Cc1ccc(S(=O)(=O)N(C)CCCC(=O)NC(C)(C)C)cc1 | -1.5 | 16.3 | 11.9* | i | 2.7
COC(=O)c1ccc2c(=O)sc(N3CCC(C(N)=O)CC3)nc2c1 | 44.3* | 3.3 | -4.9 | i | -8.7
Cn1c(N)c(C#N)c2c(c1=S)COC(C)(C)C2 | -87.2 | 64.2* | -3.1 | i | 8.4
CCOCc1c(C(=O)N2CCN(CC(=O)Nc3ccc(F)cc3)CC2)oc2ccccc12 | 8.2 | . | . | . | .
CC(=O)c1c(-c2ccc(C)cc2)nc2c3ccccc3ccn12 | -7.1 | 64.3* | 3.8 | i | -10.2
c1ccc(-c2nc(CSc3n[nH]c(-c4cccs4)n3)cs2)cc1 | 4.0 | 42.0 | -1.4 | i | -4.0
CN1CCN(C(=O)Nc2cccc(-c3ccccc3)c2)CC1 | -6.9 | 33.1 | . | i | 2.0
COc1cccc(CN2CCN(C3CCN(c4ccccc4C)CC3)CC2CCO)c1 (configuration not stated) | 14.1 | -13.2 | 10.7* | i | -9.0
FC(F)(F)c1cc(-c2ccccc2)nc(N2CCOCC2)n1 | 0.8 | 74.5* | 2.3 | i | -5.9
CC1(C(=O)O)CCCN(C(=O)C2(c3ccc(Cl)cc3)CCCC2)C1 (configuration not stated) | 3.4 | . | . | . | .
COc1cc2ccccc2cc1C(=O)NC(=S)Nc1ccc(C(=O)O)cc1 | 25.7 | 27.6 | . | i | 36.8
CC(C)n1c(SCC(=O)NC2CC2)nnc1-c1ccco1 | 1.2 | 65.8* | . | i | -6.4
CCc1ccc2cc3c(cc2n1)C(=O)c1ccccc1-3 | -4.0 | . | . | . | .
COc1ccc(NC(=O)C2CCN(S(=O)(=O)c3cccnc3)CC2)cc1Cl | 21.5 | 70.4* | 2.7 | i | -0.9
Cc1ccc(OCC(=O)NCCNC(=O)c2ccccn2)cc1 | -5.1 | 30.4 | . | i | -8.0
N#C/C(=C\c1cn(CC(=O)N2CCCCC2)c2ccccc12)C(=O)NCc1ccc2c(c1)OCO2 | -6.0 | -22.0 | -4.0 | + | 62.2*
Cc1cc(-c2n[nH]c(=S)n2Cc2ccco2)nn1C | -10.5 | -29.4 | -2.2 | i | 2.9
Nc1nnc(-c2cc3c(ccc4ccccc43)oc2=O)s1 | . | 21.4 | -7.5 | i | 85.9*
COc1ccc(/C=C/C(=O)NCC2COc3ccccc3O2)cc1OC (configuration not stated) | -1.5 | 36.6 | 9.5* | i | 1.1
COc1cccc(-n2cn[nH]c2=S)c1 | -9.7 | 21.0 | -2.1 | i | -5.9
Cn1c(SCc2nc3ccccc3[nH]2)nnc1-c1cnccn1 | -1.0 | -4.2 | -3.9 | i | -6.7
CC/C(=N\Nc1ccc([N+](=O)[O-])cc1)c1ccccc1 | -73.6 | -3.6 | -10.1 | + | 61.4
SMILES | PABP1 MLLE inh | PHOSPHO1 inh | HMGR II inh | PABP FP inh | eIF4H FP inh
Cc1cc(C)n(CCN(C)C(=O)C2CCC(=O)N(CCc3cccc(F)c3)C2)n1 (configuration not stated) | 12.6 | 64.0* | . | . | .
O=c1nc(Nc2ccc([N+](=O)[O-])cc2)[nH]c(=O)[nH]1 | 0.9 | 31.3 | . | i | -6.6
CC(C)(C)NC(=O)/C(=C\c1ccco1)NC(=O)c1cccs1 | 20.2 | -27.0 | 10.6* | i | 66.3
Cc1cc(C(=O)O)ccc1-c1ccc(/C=C2\NC(=O)N(Cc3ccccc3Cl)C2=O)o1 | 14.4 | -6.2 | -4.6 | i | 86.2
O=[N+]([O-])c1ccccc1/C=C/C=N/n1c(-c2cc(-c3ccccc3)n[nH]2)n[nH]c1=S | -119.3 | -69.3 | . | i | 41.7
C=CCn1c(-c2csc3c2CCC(C)C3)n[nH]c1=S (configuration not stated) | -30.8 | 20.5 | 0.4 | i | 9.9
CN(C)S(=O)(=O)c1cccc(NC(=O)c2cc3c(=O)n4ccccc4nc3s2)c1 | -7.9 | 6.0 | -6.9 | i | -12.6
O=C1CC(Sc2ncccc2C(=O)O)C(=O)N1 (configuration not stated) | 12.2 | 16.1 | -3.4 | i | 2.7

Screens (PubChem BioAssay)
